Data taken from PubChem BioAssay (NCATS).
“And” between values parts separate entries of the source, which are not always exact repeats. Equal entries are not always repeated. Results filed as inconclusive are left out. More than one record can exist for a structure, and the calls need not agree. The source made the active and inactive calls. Unless noted, the call rests on the fitted dose curve; in most records, active means well fitted curve in the direction sought with a large enough effect; inconclusive means small, poorly fitted or top-dose-only effect, or another doubt; inactive means no such curve, though single readings can be large; an effect the other way counts as inactive or inconclusive.

Key:
Tov-21-G = assay: Primary qHTS to identify gynecologic anti-cancer compounds using libraries of approved drugs and bioactive compounds (AID 1345084); conditions: Gynecologic cancer cell panel viability, ATPlite luminescence, 48 h; series mostly up to 57.5 µM; further: nearly all actives have a fitted effect of over 55% in size; further: potency means the concentration at half of the fitted maximal effect
Summary of the method: (§1)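 ATP-based viability (ATPlite), 1,000 cells/well, 16 h pre-incubation, 48 h compound at 37 C, 5% CO2, 15 min RT before read.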

Tov112D = assay: as above; conditions: Gynecologic cancer cell panel viability, ATPlite luminescence, 48 h; series mostly up to 57.5 µM
Summary of the method: as §1

[1] = qHTS assay to identify inhibitors of the type 1 interferon - major histocompatibility complex class I in skeletal muscle: Counter screen cell viability and HiBit confirmation (AID 1347412); conditions: iHSKM muscle cells + IFN-b, HiBiT or CellTiter-Glo, 24 h; for activity change, negative = inhibition: at 45.9 µM (top of the series); further: potency means the concentration at half of the fitted maximal effect; on activity change, negative = inhibition: on the % scale 0 is the no-effect control and ±100 the full control effect; on all read-outs here: nearly all actives have a fitted effect of over 60% in size
Summary of the method: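 HLA-B*08:01–HiBiT knock-in immortalized human myoblasts (C25cl48) stimulated with 4.0 ng/ml human IFN-beta and dosed with compound in a 12-point 1:3 titration (top final 46 uM). After 24 hrs at 37 C, HiBiT lytic luminescence or CellTiter Glo ATP read out.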

[2] = Drug repurposing screens with cells derived from glioblastoma tumor samples (AID 1345199); conditions: GBM patient neurospheres viability, ATP luminescence, 48 h; further: nearly all actives have a fitted effect of over 40% in size; further: potency means the concentration at half of the fitted maximal effect; on activity, negative = cell killing: on the % scale 0 is the no-effect control and ±100 the full control effect
Summary of the method: (§2)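 Primary testing used CD133+ neurospheres from four GBM patients, seven concentrations, 48 h exposure and ATP-based viability; confirmation added three slower-growing patient lines.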

astro = assay: as above; conditions: viability, ATP luminescence, 48 h; series mostly up to 45.9 µM
Summary of the method: as §2

[3] = qHTS assay for small molecule activators of the human pregnane X receptor (PXR) signaling pathway (AID 720659; call rule not given here; further: 0% is about no effect)
[4] = target: Nuclear receptor subfamily 1 group I member 2 (Rattus norvegicus) (UniProt Q9R1A7); assay: qHTS assay for small molecule activators of the rat pregnane X receptor (rPXR) signaling pathway (AID 651751; call rule not given here; further: 0% is about no effect); conditions: rPXR reporter cells, luciferase (One-Glo), 24 h
Chain of Nuclear receptor subfamily 1 group I member 2 (Rattus norvegicus) (Q9R1A7 whole entry, looked up): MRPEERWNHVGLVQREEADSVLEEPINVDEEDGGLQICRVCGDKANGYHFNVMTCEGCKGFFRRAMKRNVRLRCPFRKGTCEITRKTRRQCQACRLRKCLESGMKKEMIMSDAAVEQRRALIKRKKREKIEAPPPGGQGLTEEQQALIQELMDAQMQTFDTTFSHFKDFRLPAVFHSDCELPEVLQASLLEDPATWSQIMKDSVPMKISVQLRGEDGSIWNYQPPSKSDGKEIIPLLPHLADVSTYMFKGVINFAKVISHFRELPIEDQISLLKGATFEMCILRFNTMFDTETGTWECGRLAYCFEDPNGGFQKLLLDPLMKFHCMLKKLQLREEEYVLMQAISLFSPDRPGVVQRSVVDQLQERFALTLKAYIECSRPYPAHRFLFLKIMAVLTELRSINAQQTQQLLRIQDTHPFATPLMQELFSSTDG

[5] = at 45.9 µM (top of the series), tumour line B
[6] = at 45.9 µM (top of the series), tumour line D
[7] = at 46.1 µM (top of the series), tumour line C
[8] = at 46 µM (top of the series), tumour line A
[9] = at 91.6 µM (top of the series), tumour line B

COC(=O)c1nc(Cl)c(Cl)nc1N
active: Potency (Tov-21-G) 12.6 µM | Potency (Tov112D) 3.16 µM | Potency ([1]; HiBiT) 2.22 µM | Potency ([1]; Viability) 11.1 µM

COC(=O)[C@H]1[C@H]2C[C@@H]3c4[nH]c5cc(OC)ccc5c4CCN3C[C@H]2C[C@@H](OC(=O)/C=C/c2cc(OC)c(OC)c(OC)c2)[C@@H]1OC
inactive: Potency (Tov-21-G) | Potency (Tov112D) | activity, negative = cell killing ([2]; at 20 µM (top of the series), tumour line C) -5.29% | activity, negative = cell killing ([2]; at 21.2 µM (top of the series), tumour line D) -21.8% | Potency (astro)
active: Potency ([2]; tumour line A) 10 µM

Cc1ccc2c(n1)Oc1ccc(C(C)C(=O)OCC(=O)N(C)C)cc1C2 (centres undefined)
inactive: Potency (Tov-21-G) | Potency (Tov112D) | activity, negative = cell killing [2, 5] -2.21% and -4.54% | activity, negative = cell killing [2, 6] -24.2% and -10.3% | activity, negative = cell killing [2, 7] -14.5% and 2.44% | Potency (astro)

CO[C@@]1(NC(=O)Cc2cccs2)C(=O)N2C(C(=O)O)=C(COC(N)=O)CS[C@@H]21
inactive: Potency (Tov-21-G) | Potency (Tov112D) | activity, negative = cell killing [2, 5] 3.39% and 0.545% | activity, negative = cell killing [2, 6] -2.17% and -11.4% | activity, negative = cell killing [2, 7] -9.41% and -2.11% | Potency (astro)

CN1[C@@H]2CC[C@H]1CC(OC(=O)C(CO)c1ccccc1)C2 (some centres undefined)
inactive: Potency (Tov-21-G) | Potency (Tov112D) | activity, negative = cell killing [2, 5] -12.1% and -3.29% | activity, negative = cell killing [2, 6] -9.67% and -14.2% | activity, negative = cell killing [2, 7] 4.75% and 11.7% | outcome [3]

CCCCCCCCCCCCCCCCCC(=O)O
inactive: Potency (Tov-21-G) | Potency (Tov112D) | activity, negative = cell killing [2, 5] -6.65% | activity, negative = cell killing [2, 6] -11.1% | activity, negative = cell killing [2, 8] -19.5% | activity, negative = cell killing [2, 7] -22.7% | max response [4] 1.24% and 3.12% and 0.368% | outcome [3]

CN(C)c1ccc(C(=C2C=CC(=[N+](C)C)C=C2)c2ccccc2)cc1
inactive: outcome [3]
active: Potency (Tov112D) 2 µM | Potency ([1]; HiBiT) 1.98 µM | Potency ([1]; Viability) 3.94 µM

CN(C)c1ccc(N=NS(=O)(=O)O)cc1
inactive: Potency (Tov-21-G) | activity, negative = cell killing [2, 9] -16.9% | outcome [3]

Nc1nc2ccc([N+](=O)[O-])cc2s1
active: Potency ([2]; tumour line A) 39.8 µM
inactive: Potency (Tov-21-G) | Potency (Tov112D) | activity, negative = cell killing [2, 9] -13.3% | activity, negative = cell killing ([2]; at 99.2 µM (top of the series), tumour line C) -20.5% | max response [4] -3.29% | outcome [3]

CC(=O)O[C@H]1C[C@@]2(C)[C@@H](C[C@@H](O)[C@H]3[C@@]4(C)CC[C@@H](O)[C@@H](C)[C@@H]4CC[C@@]32C)/C1=C(\CCC=C(C)C)C(=O)O
inactive: Potency (Tov-21-G) | Potency (Tov112D) | activity, negative = cell killing [2, 5] -17.2% | activity, negative = cell killing [2, 6] 1.56% | activity, negative = cell killing [2, 7] -26.3% | Potency (astro)

O=C(O)[C@H](O)[C@@H](O)[C@H](O)[C@H](O)CO
inactive: activity, negative = cell killing [2, 5] -3.35% and -2.21% | activity, negative = cell killing [2, 6] -11.3% and 8.58% | activity, negative = cell killing [2, 8] -25.5% and -7.46% | activity, negative = cell killing [2, 7] 0.0662% and -1.71% | Potency (astro) | outcome [3]

C=CCN1C(=O)C(CC(C)C)NC1=S (centres undefined)
inactive: activity, negative = cell killing [2, 5] -28.5% and -13.5% | activity, negative = cell killing [2, 6] -8.69% and -21.9% | activity, negative = cell killing [2, 8] -6.38% and -35.5% | activity, negative = cell killing [2, 7] -6.48% and -20.2%

C=CC(N)CCC(=O)O (centres undefined)
inactive: activity, negative = cell killing [2, 5] -2.82% | activity, negative = cell killing [2, 6] -18.8% | activity, negative = cell killing [2, 8] -11.6% | activity, negative = cell killing [2, 7] -7.65%

CC[C@H]1OC(=O)[C@H](C)[C@@H](O[C@H]2C[C@@](C)(OC)[C@@H](O)[C@H](C)O2)[C@H](C)[C@@H](O[C@@H]2O[C@H](C)C[C@H](N(C)C)[C@H]2O)[C@](C)(O)C[C@@H](C)C(=O)[C@H](C)[C@@H](O)[C@]1(C)O
inactive: activity, negative = cell killing [2, 5] -22.6% and -12% | activity, negative = cell killing [2, 6] -9.85% and -27.5% | activity, negative = cell killing [2, 7] -1.15% and -24.2%

O=S(=O)(c1cccc2c(I)cccc12)N1CCCNCC1
inactive: activity change, negative = inhibition ([1]; HiBiT) -4.28% | activity change, negative = inhibition ([1]; Viability) -12.4%

C[S+](CC[C@H](N)C(=O)O)C[C@H]1O[C@@H](n2cnc3c(N)ncnc32)[C@H](O)[C@@H]1O (some centres undefined)
active: Potency ([2]; tumour line A) 7.08 µM
inactive: activity, negative = cell killing [2, 5] 4.03% and -13.3% | activity, negative = cell killing [2, 6] -4.97% and -8.65% | activity, negative = cell killing [2, 7] -29.2% and -23.1% | Potency (astro)

O=C(Nc1ccccc1)c1cc([N+](=O)[O-])ccc1Cl
inactive: max response [4] -1.59%

CCOC(=O)N1CCN(/[N+]([O-])=N/Oc2ccc([N+](=O)[O-])cc2[N+](=O)[O-])CC1
inactive: activity change, negative = inhibition ([1]; Viability) 17.2%
active: Potency ([1]; HiBiT) 6.25 µM

CC(=O)[C@]1(O)Cc2c(O)c3c(c(O)c2[C@@H](O[C@H]2C[C@H](N)[C@H](O)[C@H](C)O2)C1)C(=O)c1c(O)cccc1C3=O
active: Potency (astro) 501 nM and 562 nM

OCC1O[C@H]([S-])[C@H](O)[C@@H](O)[C@@H]1O.[Au+] (some centres undefined)
inactive: activity change, negative = inhibition ([1]; Viability) -5.66%

CN1[C@@H](CC(=O)c2ccccc2)CCC[C@H]1C[C@H](O)c1ccccc1
inactive: activity, negative = cell killing [2, 5] -7.77% | activity, negative = cell killing [2, 6] -23.7% | activity, negative = cell killing [2, 7] 11.9%
active: Potency ([2]; tumour line A) 10 µM
